According to PubChem BioAssay (NCATS):
Records with an inconclusive call do not appear. Calls of active or inactive are those of the source. Calls follow the shape of the dose curve; as a rule, active = well fitted curve in the direction sought with a large enough effect; inconclusive = small, poorly fitted or top-dose-only effect, or another doubt; inactive = no such curve, though single readings can be large; an effect the other way counts as inactive or inconclusive.

Experiments:
[1] = target: Rap guanine nucleotide exchange factor 3 (Homo sapiens) (UniProt O95398); assay: Confirmatory qHTS for agonist of cAMP-regulated guanine nucleotide exchange factor 3 (EPAC1) (AID 1645881);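 also: EPAC1 catalysed release of BODIPY-GDP from Rap1B seen as fluorescence loss; nearly all actives have a fitted effect of over 75% in size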
[2] = target: Rap guanine nucleotide exchange factor 4 (Homo sapiens) (UniProt Q8WZA2); assay: Confirmatory qHTS for antagonist of cAMP-regulated guanine nucleotide exchange factor 4 (EPAC2) (AID 1645885); also: nearly all actives have a fitted effect of over 25% in size
[3] = target: Rap guanine nucleotide exchange factor 3 (Homo sapiens) (UniProt O95398); assay: Counterscreen qHTS for antagonist of cAMP-regulated guanine nucleotide exchange factor 3 (EPAC1) (AID 1645888);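 also: fluorescence loss as bound BODIPY-GDP is released from Rap1B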
How it was run: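 Rap1B–BODIPY-GDP (250 nM) with 50 uM GDP; compounds pin-transferred to 9.74 nM–152 uM final (activator) or from 7.32 nM upwards (inhibitor). Fluorescence Ex/Em 480/540 nm read at 5 and 30 min, then after adding cAMP or buffer, at room temperature.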

Measured: Potency

Rap guanine nucleotide exchange factor 3 (Homo sapiens), sequence (O95398 whole entry, looked up): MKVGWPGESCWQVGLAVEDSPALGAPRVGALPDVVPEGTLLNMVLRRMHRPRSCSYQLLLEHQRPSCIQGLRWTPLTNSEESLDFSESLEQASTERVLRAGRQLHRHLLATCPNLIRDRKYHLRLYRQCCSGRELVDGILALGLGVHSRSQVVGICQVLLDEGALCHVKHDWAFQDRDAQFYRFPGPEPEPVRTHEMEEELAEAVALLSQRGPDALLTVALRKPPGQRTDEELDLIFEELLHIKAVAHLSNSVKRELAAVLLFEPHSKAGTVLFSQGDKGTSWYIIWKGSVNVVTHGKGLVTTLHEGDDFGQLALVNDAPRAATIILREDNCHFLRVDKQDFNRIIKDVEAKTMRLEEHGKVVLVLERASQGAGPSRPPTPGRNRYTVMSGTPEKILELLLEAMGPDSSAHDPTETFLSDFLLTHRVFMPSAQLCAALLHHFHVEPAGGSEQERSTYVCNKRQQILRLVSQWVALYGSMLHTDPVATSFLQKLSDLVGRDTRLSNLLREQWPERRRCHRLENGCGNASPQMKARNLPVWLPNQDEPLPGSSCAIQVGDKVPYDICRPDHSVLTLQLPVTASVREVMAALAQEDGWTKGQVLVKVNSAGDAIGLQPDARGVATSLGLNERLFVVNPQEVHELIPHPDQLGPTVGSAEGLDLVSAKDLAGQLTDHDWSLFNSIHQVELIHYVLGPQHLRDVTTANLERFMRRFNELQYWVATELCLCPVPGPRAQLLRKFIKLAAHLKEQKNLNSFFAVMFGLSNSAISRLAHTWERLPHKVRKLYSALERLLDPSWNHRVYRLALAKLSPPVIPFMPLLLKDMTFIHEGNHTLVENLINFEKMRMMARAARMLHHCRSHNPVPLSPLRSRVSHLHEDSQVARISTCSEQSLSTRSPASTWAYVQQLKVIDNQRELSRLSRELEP
Rap guanine nucleotide exchange factor 4 (Homo sapiens), sequence (Q8WZA2 whole entry, looked up): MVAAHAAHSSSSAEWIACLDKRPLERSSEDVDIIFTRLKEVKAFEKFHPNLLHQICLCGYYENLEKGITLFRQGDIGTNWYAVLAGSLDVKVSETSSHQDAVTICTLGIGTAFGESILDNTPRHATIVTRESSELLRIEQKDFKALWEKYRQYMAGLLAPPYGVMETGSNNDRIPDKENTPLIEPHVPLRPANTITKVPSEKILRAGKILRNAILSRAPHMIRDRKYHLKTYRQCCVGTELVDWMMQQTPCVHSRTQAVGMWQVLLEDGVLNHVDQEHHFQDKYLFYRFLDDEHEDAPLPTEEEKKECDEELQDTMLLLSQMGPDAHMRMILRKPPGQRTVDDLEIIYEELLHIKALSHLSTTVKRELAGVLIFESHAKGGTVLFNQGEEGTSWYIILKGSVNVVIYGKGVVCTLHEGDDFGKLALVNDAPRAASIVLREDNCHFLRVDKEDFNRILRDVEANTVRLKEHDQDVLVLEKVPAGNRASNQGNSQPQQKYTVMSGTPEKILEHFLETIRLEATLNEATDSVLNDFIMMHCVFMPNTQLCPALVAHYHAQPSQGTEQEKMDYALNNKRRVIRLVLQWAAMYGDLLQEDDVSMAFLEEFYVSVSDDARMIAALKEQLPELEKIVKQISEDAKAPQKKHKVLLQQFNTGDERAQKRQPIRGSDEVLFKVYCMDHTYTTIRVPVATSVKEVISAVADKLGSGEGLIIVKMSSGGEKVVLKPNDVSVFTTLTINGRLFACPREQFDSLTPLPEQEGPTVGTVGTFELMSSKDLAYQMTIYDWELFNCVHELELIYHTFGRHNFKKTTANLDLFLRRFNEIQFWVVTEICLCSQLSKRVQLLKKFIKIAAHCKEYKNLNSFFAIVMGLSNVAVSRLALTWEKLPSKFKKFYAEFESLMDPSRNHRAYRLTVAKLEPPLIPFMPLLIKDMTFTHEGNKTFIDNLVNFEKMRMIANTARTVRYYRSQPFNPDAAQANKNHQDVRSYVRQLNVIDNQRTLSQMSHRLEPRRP

COc1ccccc1-n1c(-c2cccs2)nc2ccccc2c1=O
inactive: all assays above
